Assay results from PubChem BioAssay.
The source made the active and inactive calls.

assay: plasmodial surface anion channel blockers, osmotic lysis – cell-based, P. falciparum Indochina, OD700, 18 h, primary screen (AID 1157); conditions: P. falciparum Indochina infected erythrocytes, osmotic lysis OD700, 18 h; higher = more signal, called active from +8 up or from −8 down

Row | Compound | z-score
1 | CCN1C(=O)[C@H]2[C@H]3[C@H](O)[C@H](O)CC(=NOCC=C(C)CCC=C(C)C)[C@H]3CC[C@H]2C1=O | -0.163 (inactive)
2 | CC(C)C[C@@H]1NC(=O)[C@H]2C[C@@H](C(=O)O)[C@@H](c3ccc(O)cc3)N2C1=O | 0.448 (inactive)
3 | CN(C)C(=O)[C@@]1(Cc2ccccc2)N=C(c2ccc(OCCCO)cc2)O[C@H]1c1ccccc1CN=[N+]=[N-] | 0.0009 (inactive)
4 | CO[C@@H]1COC(=O)CC=C[C@@H](C)[C@@H]2C=C[C@H](O)[C@@H](COC(=O)CCC[C@H]1C)O2 | -2.26 (inactive)
5 | CC(C)CON=C1C[C@@H](O)[C@@H](O)[C@@H]2[C@@H]3C(=O)N(Cc4ccccc4)C(=O)[C@@H]3CC[C@@H]12 | -0.0378 (inactive)
6 | COC(=O)c1c(CC[C@@H](CO)NC(=O)N[C@H](Cc2ccccc2)Cn2cc(-c3ccccc3N)nn2)oc(C(C)=O)c1C(=O)OC | 1.73 (inactive)
7 | CO[C@@H]1COC(=O)CCC[C@@H](C)[C@H](OC)COC(=O)CCC[C@H]1C | 0.49 (inactive)
8 | CCOC(=O)CCN1C(=O)[C@H]2[C@H]3[C@H](O)[C@H](O)CC(=NOC[C@@H](O)COCc4ccco4)[C@@H]3CC[C@H]2C1=O | 0.403 (inactive)
9 | C=COC[C@H]1CN2[C@@H](CC[C@@H](C)[C@@H]2c2ccc(Br)cc2)C(=O)O1 | -1.99 (inactive)
10 | O=C1C[C@@H](O)[C@@H](O)[C@@H]2[C@@H]3C(=O)N(c4cccc(Oc5ccccc5)c4)C(=O)[C@@H]3CC[C@@H]12 | 0.0818 (inactive)
11 | COc1ccc([Si](C)(C)[C@@H]2[C@@H](CCO)O[C@]3(C(=O)N(Cc4ccc(NC(C)=O)cc4)c4ccccc43)[C@H]2C)cc1 | 0.0087 (inactive)
12 | O=C1[C@H]2[C@H]3[C@H](O)[C@H](O)CC(=NO[C@@H]4O[C@H](CO)[C@@H](O)[C@H](O)[C@H]4O)[C@H]3CC[C@H]2C(=O)N1C1CCCCC1 | -0.136 (inactive)
13 | COc1ccc(-c2ccc3c(n2)CCCN3CC(O)CN2CCCc3nc(C)c(C)cc32)cc1 (stereo not given) | 0.0758 (inactive)
14 | O=C1CCCC2OC12C(O)CCc1ccccc1 (stereo not given) | -0.169 (inactive)
15 | C[C@@H](c1ccccc1)N1C(=O)[C@H]2[C@H]3[C@H](O)[C@H](O)CC(=NNC(=O)OCc4ccccc4)[C@H]3CC[C@H]2C1=O | 0.0072 (inactive)
16 | COc1ccc(O[C@H]2C=C[C@@H](c3ccccc3)O[C@@H]2COC(=O)CCC(C)=NOCC[C@@H]2C=C[C@H](OC(C)=O)[C@@H](COC(C)=O)O2)cc1 | 0.588 (inactive)
17 | COC(=O)C1=C(C)N(Cc2ccccc2)[C@]23O[C@](C(=O)OC)(C(=O)N2[C@@H]1c1ccccc1)[C@H]1CCOC(=O)[C@H]13 | 0.443 (inactive)
18 | Cn1c(=O)n2n(c1=O)[C@H]1[C@H](O)[C@@H]3O[C@@H]3C(=NOC[C@@H](O)COCc3ccco3)[C@H]1CC2 | 0.08 (inactive)
19 | C[C@@H]1CC[C@H]2C(=O)O[C@H](COc3ccc(C(C)(C)C)cc3)CN2[C@H]1c1ccc(Br)cc1 | 0.343 (inactive)
20 | C=CC[C@]1(C(=O)NCc2ccccc2)N=C(c2ccc(OCCCO)cc2)O[C@H]1c1ccccc1 | 1.26 (inactive)
21 | COCCNC(=O)OCC1CCCC2(CC(OC(=O)NCCc3ccc(F)cc3)CC(CCC(=O)N[C@@H](C)C(=O)OC)O2)O1 (stereo not given in full) | 0.565 (inactive)
22 | CCOC(=O)CCN1C(=O)[C@H]2[C@H]3[C@H](O)[C@H](O)CC(=NOCc4ccccc4)[C@@H]3CC[C@H]2C1=O | 0.429 (inactive)
23 | CCCNC(=O)OC[C@H]1O[C@H](CCON=CC[C@@H]2C=C[C@H](OC(C)=O)[C@@H](COC(C)=O)O2)C=C[C@@H]1Oc1ccc(OC)cc1 | 0.392 (inactive)
24 | O=C1[C@H]2[C@H]3[C@H](O)[C@H](O)CC(=NOC[C@@H](O)COCc4ccco4)[C@H]3CC[C@H]2C(=O)N1Cc1ccc2c(c1)OCO2 | 0.229 (inactive)
25 | COC(=O)CC=C[C@@H](C)[C@@H](C=NO[C@@H](C)c1cc(-c2c(C)cc(C)cc2C)no1)OC | -1.37 (inactive)
26 | C=C(/C(=C/C[C@@H](OC(=O)c1ccncc1)c1ccc(OCCO)cc1)c1cnc2ccccc2c1)C(C)C | -0.0139 (inactive)
27 | CC(=O)OC[C@H]1O[C@H](CC=NOC[C@@H](C)[C@H](OCc2ccccc2)C(C)C)C=C[C@@H]1OC(C)=O | 0.343 (inactive)

assay: S6 kinase pathway phospho-S6 level changes – cell-based, A549, cytoblot, luminescence, serum-stimulated, primary screen (AID 1158); conditions: 5 h, higher = more signal;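 note: serum-stimulated A549 lung adenocarcinoma cells; signal is phosphorylated S6 detected by cytoblot immunostaining with HRP secondary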

Row | Compound | z-score
28 | CC(C)c1ccc(NN2C(C(O)c3ccc4c(c3)OCO4)C=CC3C(=O)N(c4ccccc4)C(=O)C32)cc1 (stereo not given) | -0.467
29 | C[C@@H]1CCC2C(=O)N(Cc3ccccc3)C[C@@H](O)CN2[C@H]1c1ccc(Br)cc1 (stereo not given in full) | 0.805
30 | O=C1[C@H]2[C@H]3[C@H](O)[C@H](O)CC(=NO[C@@H]4O[C@H](CO)[C@@H](O)[C@H](O)[C@H]4O)[C@H]3CC[C@H]2C(=O)N1Cc1ccc2c(c1)OCO2 | -0.438
31 | CC[C@@H](c1ccccc1)n1c(=O)n2n(c1=O)[C@H]1[C@H](O)[C@@H]3O[C@@H]3C(=NOCC=C(C)CCC=C(C)C)[C@H]1CC2 | -0.45
32 | CC(C)(C)N1C(=O)[C@H]2[C@H]3[C@H](O)[C@H](O)CC(=NO[C@@H]4O[C@H](CO)[C@@H](O)[C@H](O)[C@H]4O)[C@@H]3CC[C@H]2C1=O | -0.345
33 | CC(C)(C)N1C(=O)[C@H]2[C@H]3[C@H](O)[C@H](O)CC(=NOCc4ccccc4)[C@@H]3CC[C@H]2C1=O | 0.581
34 | COCCOC(=O)N1C(=O)[C@@]2(c3cc(C#CCNC(N)=O)ccc31)[C@H](c1ccccc1OCCO)N1[C@H](c3ccccc3)[C@H](c3ccccc3)OC(=O)[C@H]1[C@@H]2C(=O)N1CCN(c2ncccn2)CC1 | 2.82
35 | COc1ccc(O[C@H]2C=C[C@@H](c3ccccc3)O[C@@H]2COC(=O)N2CCCCC2)cc1 | -0.428
36 | CCc1cccc(NC(=O)O[C@H]2[C@H](OC(=O)Nc3ccc4c(c3)OCO4)[C@@H](OC(=O)Nc3ccc4c(c3)OCO4)[C@@H](OC)O[C@@H]2CO)c1 | 0.19
37 | CCN1C(=O)[C@H]2[C@H]3[C@H](O)[C@H](O)CC(=NOCC=C(C)CCC=C(C)C)[C@H]3CC[C@H]2C1=O | -0.0053
38 | CC(C)C[C@@H]1NC(=O)[C@H]2C[C@@H](C(=O)O)[C@@H](c3ccc(O)cc3)N2C1=O | -0.239
39 | CN(C)C(=O)[C@@]1(Cc2ccccc2)N=C(c2ccc(OCCCO)cc2)O[C@H]1c1ccccc1CN=[N+]=[N-] | -0.474
40 | CO[C@@H]1COC(=O)CC=C[C@@H](C)[C@@H]2C=C[C@H](O)[C@@H](COC(=O)CCC[C@H]1C)O2 | 0.49
41 | CC(C)CON=C1C[C@@H](O)[C@@H](O)[C@@H]2[C@@H]3C(=O)N(Cc4ccccc4)C(=O)[C@@H]3CC[C@@H]12 | 0.524
42 | COC(=O)c1c(CC[C@@H](CO)NC(=O)N[C@H](Cc2ccccc2)Cn2cc(-c3ccccc3N)nn2)oc(C(C)=O)c1C(=O)OC | 0.211
43 | CO[C@@H]1COC(=O)CCC[C@@H](C)[C@H](OC)COC(=O)CCC[C@H]1C | -0.918
44 | CCOC(=O)CCN1C(=O)[C@H]2[C@H]3[C@H](O)[C@H](O)CC(=NOC[C@@H](O)COCc4ccco4)[C@@H]3CC[C@H]2C1=O | -0.426

Row | Compound | z-score
45 | C=COC[C@H]1CN2[C@@H](CC[C@@H](C)[C@@H]2c2ccc(Br)cc2)C(=O)O1 | 1.54
46 | O=C1C[C@@H](O)[C@@H](O)[C@@H]2[C@@H]3C(=O)N(c4cccc(Oc5ccccc5)c4)C(=O)[C@@H]3CC[C@@H]12 | -0.363
47 | COc1ccc([Si](C)(C)[C@@H]2[C@@H](CCO)O[C@]3(C(=O)N(Cc4ccc(NC(C)=O)cc4)c4ccccc43)[C@H]2C)cc1 | 0.339
48 | O=C1[C@H]2[C@H]3[C@H](O)[C@H](O)CC(=NO[C@@H]4O[C@H](CO)[C@@H](O)[C@H](O)[C@H]4O)[C@H]3CC[C@H]2C(=O)N1C1CCCCC1 | 0.561
49 | COc1ccc(-c2ccc3c(n2)CCCN3CC(O)CN2CCCc3nc(C)c(C)cc32)cc1 (stereo not given) | -0.0509
50 | O=C1CCCC2OC12C(O)CCc1ccccc1 (stereo not given) | 0.172
51 | C[C@@H](c1ccccc1)N1C(=O)[C@H]2[C@H]3[C@H](O)[C@H](O)CC(=NNC(=O)OCc4ccccc4)[C@H]3CC[C@H]2C1=O | 0.296
52 | COc1ccc(O[C@H]2C=C[C@@H](c3ccccc3)O[C@@H]2COC(=O)CCC(C)=NOCC[C@@H]2C=C[C@H](OC(C)=O)[C@@H](COC(C)=O)O2)cc1 | -0.268
53 | COC(=O)C1=C(C)N(Cc2ccccc2)[C@]23O[C@](C(=O)OC)(C(=O)N2[C@@H]1c1ccccc1)[C@H]1CCOC(=O)[C@H]13 | -0.537
54 | Cn1c(=O)n2n(c1=O)[C@H]1[C@H](O)[C@@H]3O[C@@H]3C(=NOC[C@@H](O)COCc3ccco3)[C@H]1CC2 | 0.0625
55 | C[C@@H]1CC[C@H]2C(=O)O[C@H](COc3ccc(C(C)(C)C)cc3)CN2[C@H]1c1ccc(Br)cc1 | -0.53
56 | C=CC[C@]1(C(=O)NCc2ccccc2)N=C(c2ccc(OCCCO)cc2)O[C@H]1c1ccccc1 | -0.0429
57 | COCCNC(=O)OCC1CCCC2(CC(OC(=O)NCCc3ccc(F)cc3)CC(CCC(=O)N[C@@H](C)C(=O)OC)O2)O1 (stereo not given in full) | 0.672
58 | CCOC(=O)CCN1C(=O)[C@H]2[C@H]3[C@H](O)[C@H](O)CC(=NOCc4ccccc4)[C@@H]3CC[C@H]2C1=O | -0.32
59 | CCCNC(=O)OC[C@H]1O[C@H](CCON=CC[C@@H]2C=C[C@H](OC(C)=O)[C@@H](COC(C)=O)O2)C=C[C@@H]1Oc1ccc(OC)cc1 | -0.397
60 | O=C1[C@H]2[C@H]3[C@H](O)[C@H](O)CC(=NOC[C@@H](O)COCc4ccco4)[C@H]3CC[C@H]2C(=O)N1Cc1ccc2c(c1)OCO2 | -0.552
